Results as given in PubChem BioAssay AID1347426 (Functional Genomics Laboratory (NCATS/FGL), 2020).
In all, about 31,000 sequences went through this assay and about 1,400 (4.5%) were called active. Shown is part of a subset that was picked to be rich in actives. A number with no mark means an inactive call.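 Rule for the calls: active = median seed-adjusted z-score above 1 or below -1; inactive = the rest.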

Assay: Novel Modifiers of Survival Motor Neuron (SMN) Protein: Gene Identification via Genome-wide siRNA Screen;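 note: luminescence tracks full-length SMN protein made from the SMN2 reporter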
Conditions: HEK293T SMN2-luciferase reporter, siRNA knockdown, 72 h; actives lie on both sides
In short: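 siRNA screen, 10418 genes ×3 siRNAs; 1 pmol/well, lipid reverse transfection into HEK293T SMN2-luc reporter line. 72 h, 37 °C, 5% CO2; ONE-Glo readout. Data: neg-ctrl normalized, log10, MAD; hit = MAD >1.0 or < -1.0.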

Sequence	median seed-adjusted z-score
GCAAGUUGGAGAACGAGUATT against MED8	-1.61 (active)
CGACUUCAUUGUAAAGAAATT against LIPF	0.54
CGCAUCCAAGAGUACCUUUTT against ZNF229	-0.497
UAGCUUCGGUGAUCAAGAATT against ANXA9	0.055
GCACCUCUCUGCUAACUGUTT against PGC	0.884
GAAAAUUGCUCACUUUGAUTT against DAPK2	0.268
CAUCAAACCUGGGAACAAATT against ZNF225	0.0761
GACCGACUGCAGAACAAUATT against PDE6B	-0.336
GGGACGGAAUAAAUGCUCUTT against NDUFA13	-0.138
GGACCAGAACCACAAGCAATT against GHSR	0.18
CAGUUCAUGUGGAUCAUCATT against GABARAPL2	0.528
CGAGCUGACUUCAACAGGATT against STC1	-1.36 (active)
GCAACAUCCUGGUUUUCGATT against LRP2	-0.512
GGAUUUUACAGGAUAUCUUTT against SPPL2A	-0.358
GCGCGUUGGUACAAUGGAATT against GOT1	0.0103
GGACUUUGCUGCCUAAAUUTT against PIP5K1A	0.0924
GGAAUUUUUCGGGUGGUUATT against ELF5	-0.45
CAGUCCCUCUAUCACAUAUTT against ERH	-1.25 (active)
GCACGGUAAUUUUGACAGUTT against CD302	0.0818
GAGCGUACCAAGGAUCUAATT against HDLBP	-1.18 (active)
GGCACGUUCUGAUCCAGAUTT against ACADM	0.127
GGAUGAACCCAAUCCCAAUTT against UBE2A	0.306

Sequence	median seed-adjusted z-score
AGAAAGUGUACGACCCAAATT against NUCB1	0.232
GGAUCAGCCGAGGAUGAAATT against PPP1R15A	0.539
CACUGAUUCUGAAGGCGAATT against RPS6KA1	0.194
GUGUCUCAGGGAUAGGUAATT against MICAL2	-0.0224
UACCAGAUCUCAAAAAGAATT against CCR5	-0.0281
GCUGGAAUCUAACAAUAGATT against ROCK2	-0.149
GCAUAGAUGUGGAUAGCUUTT against CFTR	-1.23 (active)
CAAGAGCAGUUUAAUAGCATT against BAT3	0.567
GGGAAGCUAUGCGAAAUUATT against RBPJ	-0.452
GGAUGGCCAUUGAAGGGAUTT against ECHDC2	-0.0827
GGACUUCUGAAAAUUCGCATT against EP400	1.83 (active)
AGGUCAGGGUUACAGCUUUTT against MPP2	0.0496
CCAAUGCAGUGAUUACCGUTT against HSPA1L	-1.27 (active)
AGCUCACGCUGUGCAUGUGTT against TREX2	-0.918
GGCUUCACCUAAAAACGUATT against BRCA2	0
CUACCGGGCUGACCUCAAATT against GPR153	-1.08 (active)
GUAUUAUUUUCGUACACGATT against RABL3	0.843
CAUCUUAAGUGUUUUACAUTT against LMO4	-0.067
GCUACAGUCUCUACCCUGATT against BARX1	1.63 (active)
GGUCAGAACAUUCACCGAATT against CFTR	-1.23 (active)
GGGAAAAAGUUCUUGCGUATT against USP12	0.121
GGAUAAUACAGAAGCAGAATT against SAP30BP	-0.257

Sequence	median seed-adjusted z-score
GGGAUAAGCUGAUAAAGGATT against NDUFS5	-1.35 (active)
CAAGUAUAUUGAACGAGGATT against SLITRK4	-0.015
CCUAUUCACUUUACACUGUTT against AKR7A2	0.192
GUUUCACCAUCGUUCGUGATT against PROKR2	0.328
CGGGUUUCAUCAAAGUGCATT against RASSF5	0.11
GGCUACAAGUAGAGAGUUUTT against ESPL1	0.871
CCUGAAUCCUUAGACUUAATT against PROX1	-0.372
GGCUAACAUUAGAACACUUTT against MED6	-2.15 (active)
GCAAAGGCACUGAAUCGAATT against MAP4K5	-0.309
CUUGCACUCCUGUCCAUAATT against AP3B1	0.31
GCAUGUUGGUUCACUAUGATT against TPST1	-0.00547
GGGAGACGAUUGUUCAUCATT against XPA	2.03 (active)
GCAGAUUUUGAGCAACUGATT against TRIM5	0.0758
GCACGAUUACUACUACCGATT against PNPLA1	0.00692
GGAUGGGCCUUGAAGCCUUTT against GPR97	-0.0155
GACCUGUCACAGAACCAGATT against VASN	0.213
GCUUAUAGCUGCUACAAUUTT against MTMR1	-0.0204
GAAUGAAUUCUCUACUCUATT against ERBB3	-0.561
AAUUUUCCUGUGAUAGAAATT against PATE1	1.21 (active)
CAAGGACAAAUUUCCCGUUTT against HOXD8	-0.883
GCCUUGUAAAAAUCAACUUTT against ZNF528	-0.0746
GGUUUGAGCUUACUCUUCATT against ACCN5	0.227

Sequence	median seed-adjusted z-score
CACCCGCGCUCAUGAGAAATT against KLC2	0.0706
GGGACACGCUAAAAGGAGATT against GNB4	0.015
GGAAGUUCAUUACCAGAAUTT against PLCZ1	0
GGACCUAUUCGUCAAAUCATT against SF3B14	-1.26 (active)
CUCAUUGAGUUGGACAAAUTT against RHOU	-1.44 (active)
GCAUAUAUCAAGAAUUCAATT against CLIC4	-0.498
GGCUCUUGGAAUAACUGAATT against SERPINI1	0.127
CGAAUGCAUCAGAUCAACATT against UBA2	0.694
GAUACGCCCUUAUAAUGCATT against ZBTB11	-0.105
GGCUAUAAUAGACACGAGATT against CDH6	0
GCCUGUUCGAAAGCGCAAATT against UBR4	0.602
GAUACUUUGCCGUCAAUUATT against CA5B	0.317
GCCGCUUUCGGAAUAAGAUTT against DGKZ	0
UACCUGUGGUCAUUCCUUATT against HHATL	0.497
CAGUGAGAGUUUCAUCUUUTT against PKD1L2	-1.17 (active)
GUCAAAGAGUGACAACUUUTT against CALB2	0
GGAAAAGUAUGAACUGAAATT against TREM1	0
CAAGAUCCAGGACACCAAATT against MAP4K1	0
GAGGUGAUCUUAGACCUGATT against QSOX2	0.498
AGCCUAUGAUUUUCCUGAATT against PTF1A	0.482
GACUCUGAGUAUAAAGUGATT against BARHL1	0.397
CAGUGUUAGUACUCGAUAATT against EXT2	-0.127

Sequence	median seed-adjusted z-score
GAUUCGUUCUUCUACAACUTT against PSMD2	-1.44 (active)
AAAGUGGAUUGCACACAGATT against TGFB1I1	0.887
GGACCGCAGCAAUGACAUUTT against SH3KBP1	-0.34
GACCGUUCACUGUACAACATT against FUT9	0.0444
GGCUUAUACAAUGUCAACATT against HOXA7	-0.129
CCCAAUCCCUAUUUGAGAATT against ADRA1D	-0.18
AUCCGAUGGUGGUUACUGATT against MCOLN1	-0.522
GGUCAAACAAUGUCGCUUUTT against COPB2	-0.61
CCUACUCUGUUGUUCGAAATT against C3	0.0281
CCAUGUUACCAUACAAUAATT against MXD1	-0.763
CCCACCAAAUUGCACAAUATT against KLF13	-0.501
GAUUAUAAGUAUCUACGUUTT against GTPBP4	1.01 (active)
GAGUGAAGAUGAGUUGACATT against XRCC6	0
ACAUCAAAACACCAGCUUUTT against YBX2	0.362
GAUCAUCUCUGAAACAGCATT against GYG1	0.119
CAAUAUUAGUUGCUGUAUATT against PPAP2A	0
GGGACAUUUCCAAAUGGAATT against ARL6IP5	-0.202
GCAGUAAUGUUGAUAUAGATT against VDAC3	0.646
CAAUCCUGACUCAAACUAATT against RAG2	0.138
CAAGGAGCAGGGAUAUGAATT against ADAP2	-1.1 (active)
AUACUGACUUCAUAGAAAATT against RGS2	0.00236
